Test results taken from PubChem BioAssay (NCI).
This is part of a sample that, as a whole, favours compounds with a hit. Of some 83,000 tested, about 20% had one in any assay.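 Cells were grown in 96-well plates and exposed to the test compound at a single concentration for 48 hours; results are reported as percent growth, with values below 10 considered active.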 Active and inactive are the calls of the source.

Legend:
Assay in all cases: NCI-60 one-dose screen, 48 h (100 = growth as untreated, 0 = no growth, -100 = all killed)
Settings in all cases: 10 µM unless noted
SK-MEL-2 melanoma = system: SK-MEL-2 melanoma
EKVX NSCLC = system: EKVX NSCLC
SN12C renal = system: SN12C renal
UO-31 renal = system: UO-31 renal
TK-10 renal = system: TK-10 renal
ACHN renal = system: ACHN renal
CAKI-1 renal = system: CAKI-1 renal
A498 renal = system: A498 renal
CCRF-CEM leukemia = system: CCRF-CEM leukemia
MOLT-4 leukemia = system: MOLT-4 leukemia
RPMI-8226 leukemia = system: RPMI-8226 leukemia
OVCAR-8 ovarian = system: OVCAR-8 ovarian
OVCAR-5 ovarian = system: OVCAR-5 ovarian
OVCAR-4 ovarian = system: OVCAR-4 ovarian
SK-OV-3 ovarian = system: SK-OV-3 ovarian
IGROV1 ovarian = system: IGROV1 ovarian
OVCAR-3 ovarian = system: OVCAR-3 ovarian
HS 578T breast = system: HS 578T breast
NCI/ADR-RES ovarian = system: NCI/ADR-RES ovarian

Measured: growth

Cc1cc(O)c(C2=NN(c3ccc(S(N)(=O)=O)cc3)C(c3ccccc3Cl)C2)cc1Cl (centres undefined)
inactive: SK-MEL-2 melanoma 25.2% | SN12C renal 18.8% | UO-31 renal 16.5% | TK-10 renal 60.6% | ACHN renal 15.7% | A498 renal 45.9% | RPMI-8226 leukemia 11% | OVCAR-5 ovarian 18.1% | OVCAR-4 ovarian 34.3% | SK-OV-3 ovarian 44.5% | IGROV1 ovarian 12.2%
active: EKVX NSCLC -1.91% | CAKI-1 renal -3.01% | CCRF-CEM leukemia 9.09% | MOLT-4 leukemia -31.6% | OVCAR-8 ovarian -14.5% | OVCAR-3 ovarian -13.1% | HS 578T breast -4.47% | NCI/ADR-RES ovarian -11%

Cc1ccc(/C=C/c2c(C(=O)/C=C/c3ccc(Cl)cc3)c(C)nc3ccccc23)cc1
active: SK-MEL-2 melanoma 8.94% | SN12C renal -49.2% | UO-31 renal -74.7% | ACHN renal -64.6% | CAKI-1 renal -4.17% | A498 renal -16.1% | CCRF-CEM leukemia 4.53% | MOLT-4 leukemia 0.928% | RPMI-8226 leukemia -31.7% | OVCAR-5 ovarian -33.4% | OVCAR-4 ovarian 6.64% | IGROV1 ovarian 1.39% | OVCAR-3 ovarian -46.2% | HS 578T breast -5.28% | NCI/ADR-RES ovarian -21.6%
inactive: EKVX NSCLC 17.6% | TK-10 renal 26.5% | OVCAR-8 ovarian 13% | SK-OV-3 ovarian 55.1%

C[C@H]1[C@H]2[C@H]3CC[C@@H]4[C@@]5(C)C/C(=C/c6ccco6)C(=O)C(C)(C)[C@@H]5CC[C@@]4(C)[C@]3(C)CC[C@]23CO[C@]1(C)[C@@H](C(=O)/C=C\c1ccco1)C3
inactive: SK-MEL-2 melanoma 65.6% | EKVX NSCLC 107% | SN12C renal 90.4% | UO-31 renal 71.5% | TK-10 renal 103% | ACHN renal 68.4% | CAKI-1 renal 69% | A498 renal 123% | CCRF-CEM leukemia 100% | MOLT-4 leukemia 100% | RPMI-8226 leukemia 78% | OVCAR-8 ovarian 98.8% | OVCAR-5 ovarian 113% | OVCAR-4 ovarian 90.7% | SK-OV-3 ovarian 108% | IGROV1 ovarian 101% | OVCAR-3 ovarian 103% | HS 578T breast 94% | NCI/ADR-RES ovarian 108%

Cn1c(=O)c2c(nc(Cl)n2CCl)n(C)c1=O
inactive: SK-MEL-2 melanoma 89.9% | EKVX NSCLC 112% | SN12C renal 106% | UO-31 renal 93.4% | TK-10 renal 95.6% | ACHN renal 104% | CAKI-1 renal 98.5% | A498 renal 118% | CCRF-CEM leukemia 84.9% | MOLT-4 leukemia 99.7% | RPMI-8226 leukemia 92.3% | OVCAR-8 ovarian 83% | OVCAR-5 ovarian 103% | OVCAR-4 ovarian 83.2% | SK-OV-3 ovarian 115% | IGROV1 ovarian 53.8% | OVCAR-3 ovarian 116% | HS 578T breast 83.8% | NCI/ADR-RES ovarian 101%

CCOc1ccccc1-n1c(CN2CCN(C(=O)COc3ccc(CNCCCCCCN4C5CCCC4CC(OC(=O)Nc4cc(C)ccc4OC)C5)cc3)CC2)nc2ccccc2c1=O (centres undefined)
inactive: NCI/ADR-RES ovarian 67%
active: SK-MEL-2 melanoma -90.9% | EKVX NSCLC -92.1% | SN12C renal -91% | UO-31 renal -98.5% | TK-10 renal -86.3% | ACHN renal -100% | CAKI-1 renal -100% | A498 renal -93.4% | CCRF-CEM leukemia -64.9% | MOLT-4 leukemia -68% | RPMI-8226 leukemia -56.8% | OVCAR-8 ovarian -88.4% | OVCAR-5 ovarian -91.5% | OVCAR-4 ovarian -84.7% | SK-OV-3 ovarian -98.7% | IGROV1 ovarian -77.4% | OVCAR-3 ovarian -91.6% | HS 578T breast -42.2%

COc1ccc(NC(=O)CSc2nnc(-c3cc(-c4ccc(S(N)(=O)=O)cc4)nc4ccccc34)n2-c2ccccc2)cc1
inactive: SK-MEL-2 melanoma 93% | EKVX NSCLC 78.5% | SN12C renal 81.6% | UO-31 renal 74.5% | TK-10 renal 103% | ACHN renal 81.6% | CAKI-1 renal 61.2% | A498 renal 54.3% | CCRF-CEM leukemia 73.2% | MOLT-4 leukemia 58% | RPMI-8226 leukemia 57.9% | OVCAR-8 ovarian 75.4% | OVCAR-5 ovarian 92.8% | OVCAR-4 ovarian 88.6% | SK-OV-3 ovarian 89.8% | IGROV1 ovarian 77.9% | OVCAR-3 ovarian 95.1% | HS 578T breast 75.6% | NCI/ADR-RES ovarian 104%

CN(C)CCC=C1c2ccccc2C(C)(C)c2ccccc21
active: RPMI-8226 leukemia 0.547%
inactive: SK-MEL-2 melanoma 74.4% | EKVX NSCLC 110% | SN12C renal 71.2% | UO-31 renal 58.1% | TK-10 renal 98.3% | ACHN renal 90.5% | CAKI-1 renal 91.2% | A498 renal 91% | CCRF-CEM leukemia 49.6% | MOLT-4 leukemia 72.9% | OVCAR-8 ovarian 88.9% | OVCAR-5 ovarian 59.4% | OVCAR-4 ovarian 76.5% | SK-OV-3 ovarian 99.7% | IGROV1 ovarian 61.3% | OVCAR-3 ovarian 80.1% | HS 578T breast 50.8% | NCI/ADR-RES ovarian 77.6%

COc1cc(/C=C/C(=O)c2c(C)nc3ccccc3c2/C=C/c2ccc(C)cc2)cc(OC)c1OC
inactive: SK-MEL-2 melanoma 39.7% | EKVX NSCLC 34.7% | SN12C renal 15.2% | UO-31 renal 33.5% | TK-10 renal 54.3% | ACHN renal 13.7% | CAKI-1 renal 28.6% | A498 renal 32.6% | OVCAR-8 ovarian 17% | OVCAR-5 ovarian 17.7% | OVCAR-4 ovarian 39.5% | SK-OV-3 ovarian 58.6% | IGROV1 ovarian 21% | OVCAR-3 ovarian 15.6% | HS 578T breast 46.7%
active: CCRF-CEM leukemia 5.31% | MOLT-4 leukemia 4.36% | RPMI-8226 leukemia -13.4% | NCI/ADR-RES ovarian 9.69%

CCCCCCCCCCCCCCCCCC1=NCCN1CCOC1=C(Cl)C(=O)c2ccccc2C1=O
active: CAKI-1 renal 8.77% | OVCAR-4 ovarian -5.67%
inactive: SK-MEL-2 melanoma 85.3% | EKVX NSCLC 86.7% | SN12C renal 78.9% | UO-31 renal 42.6% | TK-10 renal 78.9% | ACHN renal 30.2% | A498 renal 99.7% | CCRF-CEM leukemia 57% | MOLT-4 leukemia 71.7% | RPMI-8226 leukemia 33.1% | OVCAR-8 ovarian 75% | OVCAR-5 ovarian 115% | SK-OV-3 ovarian 99.9% | IGROV1 ovarian 67% | OVCAR-3 ovarian 23.4% | HS 578T breast 90.1% | NCI/ADR-RES ovarian 81.7%

O=c1ccn2nc3ccccc3c2[nH]1
inactive: SK-MEL-2 melanoma 108% | EKVX NSCLC 63.6% | SN12C renal 84.8% | UO-31 renal 76.6% | TK-10 renal 121% | ACHN renal 91.1% | CAKI-1 renal 89.4% | A498 renal 125% | CCRF-CEM leukemia 118% | MOLT-4 leukemia 108% | RPMI-8226 leukemia 101% | OVCAR-8 ovarian 114% | OVCAR-5 ovarian 79.2% | OVCAR-4 ovarian 111% | SK-OV-3 ovarian 99.4% | IGROV1 ovarian 110% | OVCAR-3 ovarian 117% | HS 578T breast 134% | NCI/ADR-RES ovarian 60.1%

N#Cc1nc(C#N)c(Sc2ccccc2)c(Sc2ccccc2)c1Sc1ccccc1
inactive: CAKI-1 renal 17.7% | HS 578T breast 55.2% | NCI/ADR-RES ovarian 20.3%
active: SK-MEL-2 melanoma -64.1% | EKVX NSCLC 8.11% | SN12C renal 0.446% | UO-31 renal -72.1% | TK-10 renal -36.8% | ACHN renal -78% | A498 renal -14.1% | CCRF-CEM leukemia -7.95% | MOLT-4 leukemia -19.2% | RPMI-8226 leukemia 0.263% | OVCAR-8 ovarian 3.62% | OVCAR-5 ovarian -71.3% | OVCAR-4 ovarian -11.9% | SK-OV-3 ovarian -10.3% | IGROV1 ovarian -67.9% | OVCAR-3 ovarian -87.7%

Clc1cccc(Cl)c1C(Nc1nc2ccccc2s1)Nc1nc2ccccc2s1
inactive: SK-MEL-2 melanoma 76% | EKVX NSCLC 97.1% | SN12C renal 108% | UO-31 renal 75% | TK-10 renal 114% | ACHN renal 89.3% | CAKI-1 renal 108% | A498 renal 112% | CCRF-CEM leukemia 81.7% | MOLT-4 leukemia 89.5% | OVCAR-8 ovarian 108% | OVCAR-5 ovarian 90.3% | OVCAR-4 ovarian 84.6% | SK-OV-3 ovarian 94.2% | OVCAR-3 ovarian 114% | HS 578T breast 106% | NCI/ADR-RES ovarian 108%
active: RPMI-8226 leukemia 5.02% | IGROV1 ovarian -15.1%

O=c1c2c3c(sc2n2c(-c4cn(-c5ccccc5)nc4-c4ccc(Cl)cc4)nnc2n1Cc1ccccc1)CCCC3
inactive: SK-MEL-2 melanoma 97.8% | EKVX NSCLC 87.1% | SN12C renal 91.2% | TK-10 renal 107% | ACHN renal 99.2% | CAKI-1 renal 100% | A498 renal 100% | CCRF-CEM leukemia 81.1% | MOLT-4 leukemia 85.4% | RPMI-8226 leukemia 94.1% | OVCAR-8 ovarian 97.1% | OVCAR-5 ovarian 103% | OVCAR-4 ovarian 95.5% | SK-OV-3 ovarian 109% | OVCAR-3 ovarian 103% | HS 578T breast 96.9% | NCI/ADR-RES ovarian 101%
active: UO-31 renal 4.67%

COc1cc(C(=O)c2cc(C)c3[nH]c4ccc(Cl)cc4c3c2C)cc(OC)c1OC
active: A498 renal -9.44% | IGROV1 ovarian 9.24% | OVCAR-3 ovarian -35.7% | NCI/ADR-RES ovarian 0.863%
inactive: SK-MEL-2 melanoma 57.6% | EKVX NSCLC 50.2% | SN12C renal 17.5% | UO-31 renal 24.6% | TK-10 renal 87.5% | ACHN renal 24.2% | CAKI-1 renal 21% | CCRF-CEM leukemia 17.2% | MOLT-4 leukemia 20.7% | RPMI-8226 leukemia 22.4% | OVCAR-8 ovarian 28.5% | OVCAR-5 ovarian 42.3% | OVCAR-4 ovarian 56.4% | SK-OV-3 ovarian 45.7% | HS 578T breast 43.5%

Cc1cccc(NC(=O)N/C(N)=N/c2nc(C)c(C)s2)c1
inactive: SK-MEL-2 melanoma 43.7% | EKVX NSCLC 55.8% | SN12C renal 57.6% | UO-31 renal 64.3% | TK-10 renal 96.3% | ACHN renal 63.4% | CAKI-1 renal 30.6% | A498 renal 20% | CCRF-CEM leukemia 53.5% | MOLT-4 leukemia 21.9% | RPMI-8226 leukemia 28.8% | OVCAR-8 ovarian 58% | OVCAR-5 ovarian 82.3% | OVCAR-4 ovarian 76% | SK-OV-3 ovarian 65.6% | IGROV1 ovarian 47.5% | OVCAR-3 ovarian 39.8% | HS 578T breast 43.9% | NCI/ADR-RES ovarian 25.3%
